# From PMC7862700, “An all-to-all approach to the identification of sequence-specific readers for epigenetic DNA modifications on cytosine”
# Columns and labels:
# Experiment in all cases: DAPPL (digital affinity profiling via proximity ligation, sequencing); 10 mM Tris-HCl pH 7.5, 50 mM NaCl, 1 mM DTT, 4% glycerol, room temperature, 30 min; GST-TFs on glutathione beads, 16-mer random dsDNA library, 0.1% formaldehyde crosslink after washing; high values mean tight binding
# Conditions in all cases: protein: recombinant; tags: N-terminal GST; dsDNA, one strand shown
# FLI1 = molecular target: T1, FLI1 (Homo sapiens, UniProt Q01543 1-452)
# T1 sequence: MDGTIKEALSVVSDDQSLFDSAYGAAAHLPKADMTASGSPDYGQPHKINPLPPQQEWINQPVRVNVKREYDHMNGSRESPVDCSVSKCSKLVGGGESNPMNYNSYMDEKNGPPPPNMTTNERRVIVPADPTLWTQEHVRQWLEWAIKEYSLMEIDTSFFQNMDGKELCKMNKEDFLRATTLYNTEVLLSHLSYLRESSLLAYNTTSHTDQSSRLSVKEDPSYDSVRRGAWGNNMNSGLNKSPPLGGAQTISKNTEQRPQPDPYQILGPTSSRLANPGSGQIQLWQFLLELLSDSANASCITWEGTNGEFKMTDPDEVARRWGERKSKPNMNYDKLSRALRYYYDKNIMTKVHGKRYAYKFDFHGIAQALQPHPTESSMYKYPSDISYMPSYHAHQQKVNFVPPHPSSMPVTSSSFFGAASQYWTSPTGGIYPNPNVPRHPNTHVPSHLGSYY
# How it was run: (§1)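 Binding signal is each hexamer's read frequency for a factor divided by its frequency in the tag-only sample. The factors were GST-fused human transcription factors from yeast, captured on glutathione beads, DNA-barcoded and pooled with that sample. Pools were incubated with 200 nmole of a random double-stranded 16-mer DNA library in Tris/NaCl/DTT/glycerol buffer at room temperature for 30 min, then washed, crosslinked with 0.1% formaldehyde, proximity-ligated with BsaI/T4 ligase (1 h, 37 °C), PCR-amplified and sequenced on an Illumina NextSeq500.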
# ELK1 = molecular target: T2, ELK1 (Homo sapiens, UniProt P19419 1-428)
# T2 sequence: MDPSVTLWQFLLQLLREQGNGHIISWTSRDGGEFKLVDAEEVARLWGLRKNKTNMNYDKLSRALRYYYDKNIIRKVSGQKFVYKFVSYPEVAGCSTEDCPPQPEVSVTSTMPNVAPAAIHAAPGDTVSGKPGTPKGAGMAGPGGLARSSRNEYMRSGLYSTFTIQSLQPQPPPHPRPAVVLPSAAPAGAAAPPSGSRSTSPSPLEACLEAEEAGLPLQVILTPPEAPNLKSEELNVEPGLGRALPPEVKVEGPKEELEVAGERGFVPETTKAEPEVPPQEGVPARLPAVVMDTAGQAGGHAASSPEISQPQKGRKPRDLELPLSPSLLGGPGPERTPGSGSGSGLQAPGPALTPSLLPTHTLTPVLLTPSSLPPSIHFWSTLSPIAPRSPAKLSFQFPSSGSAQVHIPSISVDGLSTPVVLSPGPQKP
# How it was run: as §1
# ERG = molecular target: T3, ERG (Homo sapiens, UniProt P11308 1-479)
# T3 sequence: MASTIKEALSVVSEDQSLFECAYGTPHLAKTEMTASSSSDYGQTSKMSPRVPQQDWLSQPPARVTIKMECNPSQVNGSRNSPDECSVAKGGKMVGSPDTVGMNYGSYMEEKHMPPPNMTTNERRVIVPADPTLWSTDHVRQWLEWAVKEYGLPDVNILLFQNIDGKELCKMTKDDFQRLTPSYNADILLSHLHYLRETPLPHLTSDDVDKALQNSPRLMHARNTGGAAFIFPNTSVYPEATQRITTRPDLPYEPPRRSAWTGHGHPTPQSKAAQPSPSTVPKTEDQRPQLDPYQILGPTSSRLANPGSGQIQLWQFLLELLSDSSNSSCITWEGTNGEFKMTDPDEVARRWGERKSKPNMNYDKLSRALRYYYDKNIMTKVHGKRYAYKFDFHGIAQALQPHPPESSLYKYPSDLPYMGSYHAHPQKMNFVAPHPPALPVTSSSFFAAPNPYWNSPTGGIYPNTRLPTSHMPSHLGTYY
# How it was run: as §1
# ELF1 = ELF1 (Homo sapiens, UniProt P32519 1-619)
# How it was run: as §1
# EHF = molecular target: T4, EHF (Homo sapiens, UniProt Q9NZC4 1-300)
# T4 sequence: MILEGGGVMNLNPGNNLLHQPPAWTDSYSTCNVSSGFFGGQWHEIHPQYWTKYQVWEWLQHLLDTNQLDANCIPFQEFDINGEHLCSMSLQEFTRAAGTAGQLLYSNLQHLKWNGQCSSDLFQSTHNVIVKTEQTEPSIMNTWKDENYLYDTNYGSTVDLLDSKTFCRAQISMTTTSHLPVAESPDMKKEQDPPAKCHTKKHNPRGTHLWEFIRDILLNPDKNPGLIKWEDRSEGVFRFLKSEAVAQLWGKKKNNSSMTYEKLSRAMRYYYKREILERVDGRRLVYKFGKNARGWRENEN
# How it was run: as §1
# SPI1 = SPI1 (Homo sapiens, UniProt P17947 1-270)
# How it was run: as §1
# SPIC = molecular target: T5, SPIC (Homo sapiens, UniProt Q8N5J4 1-248)
# T5 sequence: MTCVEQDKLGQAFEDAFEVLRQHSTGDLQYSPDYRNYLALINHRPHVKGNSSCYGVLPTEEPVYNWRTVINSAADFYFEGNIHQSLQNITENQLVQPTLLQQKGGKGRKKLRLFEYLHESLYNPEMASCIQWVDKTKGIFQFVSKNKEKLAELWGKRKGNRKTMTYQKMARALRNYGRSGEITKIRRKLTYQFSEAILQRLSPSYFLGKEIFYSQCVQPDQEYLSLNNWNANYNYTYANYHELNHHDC
# How it was run: as §1
# ELF4 = ELF4 (Homo sapiens, UniProt Q99607 1-663)
# How it was run: as §1
# ELK4 = molecular target: T6, ELK4 (Homo sapiens, UniProt P28324-2 1-405)
# T6 sequence: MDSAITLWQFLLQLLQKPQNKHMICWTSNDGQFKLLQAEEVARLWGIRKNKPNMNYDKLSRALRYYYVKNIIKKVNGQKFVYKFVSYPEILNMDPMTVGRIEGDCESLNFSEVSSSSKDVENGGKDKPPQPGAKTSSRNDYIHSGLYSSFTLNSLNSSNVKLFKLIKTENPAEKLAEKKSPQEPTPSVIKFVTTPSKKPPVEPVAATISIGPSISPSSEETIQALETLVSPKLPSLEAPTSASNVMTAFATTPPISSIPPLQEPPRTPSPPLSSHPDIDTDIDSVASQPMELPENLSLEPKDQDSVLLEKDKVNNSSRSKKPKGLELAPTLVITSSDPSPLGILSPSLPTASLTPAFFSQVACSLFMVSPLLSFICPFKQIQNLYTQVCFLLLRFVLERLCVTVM
# How it was run: as §1
# ERF = molecular target: T7, ERF (Homo sapiens, UniProt P50548 1-548)
# T7 sequence: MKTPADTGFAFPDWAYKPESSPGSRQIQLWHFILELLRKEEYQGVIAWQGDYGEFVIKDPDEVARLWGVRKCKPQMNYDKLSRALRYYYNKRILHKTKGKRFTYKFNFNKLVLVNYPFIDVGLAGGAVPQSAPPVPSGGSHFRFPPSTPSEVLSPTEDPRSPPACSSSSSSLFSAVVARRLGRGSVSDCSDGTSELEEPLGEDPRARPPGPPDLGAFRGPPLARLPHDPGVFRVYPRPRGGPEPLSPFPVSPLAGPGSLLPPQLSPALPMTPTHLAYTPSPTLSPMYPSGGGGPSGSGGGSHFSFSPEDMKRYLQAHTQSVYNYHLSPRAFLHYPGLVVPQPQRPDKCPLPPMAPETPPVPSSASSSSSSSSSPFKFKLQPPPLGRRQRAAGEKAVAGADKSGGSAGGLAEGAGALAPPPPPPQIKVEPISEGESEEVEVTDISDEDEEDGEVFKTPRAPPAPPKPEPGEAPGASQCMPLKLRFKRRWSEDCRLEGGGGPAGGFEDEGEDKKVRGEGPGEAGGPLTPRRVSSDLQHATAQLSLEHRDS
# How it was run: as §1
# ETV3L = molecular target: T8, ETV3L (Homo sapiens, UniProt Q6ZN32 1-361)
# T8 sequence: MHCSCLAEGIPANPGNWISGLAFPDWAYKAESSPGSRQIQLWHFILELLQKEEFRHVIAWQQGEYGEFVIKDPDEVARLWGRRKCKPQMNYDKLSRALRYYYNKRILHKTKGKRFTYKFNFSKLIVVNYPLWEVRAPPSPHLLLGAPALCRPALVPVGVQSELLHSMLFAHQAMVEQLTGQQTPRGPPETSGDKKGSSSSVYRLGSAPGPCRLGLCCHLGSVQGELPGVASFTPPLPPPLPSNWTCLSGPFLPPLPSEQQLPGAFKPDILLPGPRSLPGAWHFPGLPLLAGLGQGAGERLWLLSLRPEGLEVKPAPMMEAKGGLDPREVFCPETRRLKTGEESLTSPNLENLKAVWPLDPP
# How it was run: as §1
# ELF5 = molecular target: T9, ELF5 (Homo sapiens, UniProt Q9UKW6-2 1-255)
# T9 sequence: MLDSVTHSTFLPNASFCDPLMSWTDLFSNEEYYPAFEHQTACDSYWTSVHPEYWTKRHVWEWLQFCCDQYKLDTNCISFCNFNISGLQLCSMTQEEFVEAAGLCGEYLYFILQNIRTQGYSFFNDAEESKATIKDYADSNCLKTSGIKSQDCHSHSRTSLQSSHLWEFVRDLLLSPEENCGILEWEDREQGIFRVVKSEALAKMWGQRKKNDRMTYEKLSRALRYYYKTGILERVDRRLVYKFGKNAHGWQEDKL
# How it was run: as §1
# ETV3 = molecular target: T10, ETV3 (Homo sapiens, UniProt P41162-2 1-143)
# T10 sequence: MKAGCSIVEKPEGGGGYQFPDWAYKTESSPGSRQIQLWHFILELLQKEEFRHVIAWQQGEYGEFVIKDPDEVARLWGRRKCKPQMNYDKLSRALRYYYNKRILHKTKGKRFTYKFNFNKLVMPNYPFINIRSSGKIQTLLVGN
# How it was run: as §1
# Chain of ELF1 (P32519 whole entry): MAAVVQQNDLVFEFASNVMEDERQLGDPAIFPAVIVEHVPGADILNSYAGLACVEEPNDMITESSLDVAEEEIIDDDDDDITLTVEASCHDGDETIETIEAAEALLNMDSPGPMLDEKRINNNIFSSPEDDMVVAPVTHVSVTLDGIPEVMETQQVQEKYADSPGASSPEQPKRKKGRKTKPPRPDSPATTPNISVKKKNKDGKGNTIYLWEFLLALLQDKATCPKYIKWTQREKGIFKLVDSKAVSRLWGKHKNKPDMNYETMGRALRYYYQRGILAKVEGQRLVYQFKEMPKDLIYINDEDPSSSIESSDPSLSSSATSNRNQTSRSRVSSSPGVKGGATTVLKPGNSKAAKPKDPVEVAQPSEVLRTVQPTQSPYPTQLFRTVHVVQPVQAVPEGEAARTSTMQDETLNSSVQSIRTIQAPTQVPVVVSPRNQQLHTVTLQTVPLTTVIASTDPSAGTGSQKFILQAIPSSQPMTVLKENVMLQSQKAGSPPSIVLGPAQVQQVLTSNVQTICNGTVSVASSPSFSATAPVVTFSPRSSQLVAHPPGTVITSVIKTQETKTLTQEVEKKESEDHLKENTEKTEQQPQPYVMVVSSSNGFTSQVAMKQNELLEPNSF
# Chain of ELF4 (Q99607 whole entry): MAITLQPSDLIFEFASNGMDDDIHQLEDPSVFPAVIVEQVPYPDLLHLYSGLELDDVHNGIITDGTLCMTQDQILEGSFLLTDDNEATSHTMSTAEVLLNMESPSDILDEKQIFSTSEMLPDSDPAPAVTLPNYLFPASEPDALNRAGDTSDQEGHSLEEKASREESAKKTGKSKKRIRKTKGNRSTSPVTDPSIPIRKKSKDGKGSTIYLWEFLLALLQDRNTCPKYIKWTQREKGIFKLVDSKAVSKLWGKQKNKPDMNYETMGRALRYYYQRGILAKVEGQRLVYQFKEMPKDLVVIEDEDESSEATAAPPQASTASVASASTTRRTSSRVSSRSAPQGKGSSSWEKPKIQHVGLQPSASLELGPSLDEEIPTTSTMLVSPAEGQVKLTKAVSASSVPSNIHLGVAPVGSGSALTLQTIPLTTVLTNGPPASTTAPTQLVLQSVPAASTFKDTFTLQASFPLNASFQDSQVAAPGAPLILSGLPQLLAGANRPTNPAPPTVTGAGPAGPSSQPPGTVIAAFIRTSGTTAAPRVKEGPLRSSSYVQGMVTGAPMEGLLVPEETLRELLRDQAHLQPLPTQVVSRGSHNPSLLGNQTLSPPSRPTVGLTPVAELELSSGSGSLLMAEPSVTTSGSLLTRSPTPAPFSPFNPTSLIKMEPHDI
sequence,measurement,setting,value
CGCCAT,binding signal,FLI1,"1.08 fold enrichment (6-mer frequency, TF over GST control)"
same,binding signal,ELK1,"1.01 fold enrichment (6-mer frequency, TF over GST control)"
same,binding signal,ERG,"1.02 fold enrichment (6-mer frequency, TF over GST control)"
same,binding signal,ELF1,"1.02 fold enrichment (6-mer frequency, TF over GST control)"
same,binding signal,EHF,"1.01 fold enrichment (6-mer frequency, TF over GST control)"
same,binding signal,SPI1,"1.08 fold enrichment (6-mer frequency, TF over GST control)"
same,binding signal,SPIC,"1.06 fold enrichment (6-mer frequency, TF over GST control)"
same,binding signal,ELF4,"1.12 fold enrichment (6-mer frequency, TF over GST control)"
same,binding signal,ELK4,"1.1 fold enrichment (6-mer frequency, TF over GST control)"
same,binding signal,ERF,"1.08 fold enrichment (6-mer frequency, TF over GST control)"
same,binding signal,ETV3L,"1.08 fold enrichment (6-mer frequency, TF over GST control)"
same,binding signal,ELF5,"1.03 fold enrichment (6-mer frequency, TF over GST control)"
same,binding signal,ETV3,"1.02 fold enrichment (6-mer frequency, TF over GST control)"
